Among the data in PubChem BioAssay (NCATS) are Potency values, retold here.

“And” between values parts separate entries of the source, which are not always exact repeats. Equal values may be shown once. Results filed as inconclusive are left out. The source made the active and inactive calls. The call rests on the fitted dose curve. Some results are limits rather than exact numbers.
Potency means the concentration at half of the fitted maximal effect.

The experiment can be described thus: Cell Viability - HepG2 (AID 433).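 Further: potency for ATP loss meaning cytotoxicity.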 Conditions: qHTS. The source says:
NIH Chemical Genomics Center [NCGC]
NIH Molecular Libraries Screening Centers Network [MLSCN]
National Institutes of Environmental Health Sciences [NIEHS]
National Toxicology Program [NTP]
We have developed a 1536-well cell-based assay for quantitative high throughput screening (qHTS) against a number of cell lines to determine in vitro cytotoxicity of small molecules. This particular assay uses the HepG2 cell line which is derived from hepatocellular carcinoma.
NCGC Assay Protocol Summary:
The CellTiter-Glo luminescent cell viability assay (Promega) is a homogeneous method to measure the number of viable cells in culture. The end point readout of this assay is based on quantitation of intracellular ATP, an indicator of metabolic activity, using the luciferase reaction. Luciferase catalyzes the oxidation of beetle Luciferin to oxyluciferin and light in the presence of ATP. The luminescent signal is proportional to amount of ATP present.
Using the CellTiter-Glo luminescent cell viability assay, the amount of cellular ATP was measured in the HepG2 cell line with complete culture medium following compound treatment for 40 hours. The assay was performed in opaque white Kalypsys 1536-well plates. In the screen, tamoxifen and doxorubicin were used as positive controls. Library compounds were measured for their ability to cause acute toxicity in the cell line, as reflected by a decrease in intracellular ATP levels, in a concentration-dependent manner. Data were normalized to the controls for basal activity (DMSO only) and 100% inhibition (100 uM tamoxifen). AC50 values were determined from concentration-response data modeled with the standard Hill equation.
qHTS protocol fo CellTiter Glo HepG2 cellular assay
[Step] [Parameter] [Value] [Description]
1. Reagent; 5 uL; 1500 HepG2 cells/well
2. Time; 5 hr; 37 °C incubation
4. Controls; 23 nL; Tamoxifen 0.34 uM to 100 uM & Doxorubicin 0.02 nM to 100 uM
5. Time; 40 hr; 37 °C incubation
6. Reagent; 5 uL; CellTiter Glo reagent
7. Time; 20 min; Room Temperature
8. Detection; Luminescence; Viewlux plate reader
Keywords: cell viability, cytotoxicity, HepG2 cell line, luminescence, NTPHTS, NTPHTS_NCGC, NIEHS, EPA, DSSTox, MLSMR, MLSCN, NIH Roadmap, qHTS, NCGC
For `CCCCCl`, the Potency is > 92 µM (inactive). With `O=C1C2CC=CCC2C(=O)N1SC(Cl)(Cl)Cl` (centres undefined), the Potency was 40.6 µM (active) and 37.9 µM (active). The value for `O=Cc1ccco1` was > 92 µM (inactive). The value for `Clc1ccccc1Cl` was > 92 µM (inactive); that for `O=C/C=C/c1ccccc1` was > 92 µM (inactive).

Regarding `C[C@H]1CCC[C@H](O)CCCCCc2cc(O)cc(O)c2C(=O)O1`, the Potency was > 92 µM (inactive). The result for `[O]=[Cr](=[O])([OH])[O][Cr](=[O])(=[O])[OH]` reads 12.2 µM (active) and 14.7 µM (active) and 7.52 µM (active). The result for `[O]=[Cd]` reads > 92 µM (inactive); that for `O=[N+]([O-])c1ccccc1`, > 92 µM (inactive); that for `ClC(Cl)(Cl)Cl`, > 92 µM (inactive). The value for `O=C1CCO1` was > 92 µM (inactive); that for `ClC=C(Cl)Cl` was > 92 µM (inactive); that for `COC1=CC(=O)O[C@@H](/C=C/c2ccccc2)C1` was > 92 µM (inactive). On to `C[C@]12CCC(=O)C[C@@H]1CC[C@@H]1[C@@H]2CC[C@]2(C)[C@@H](O)CC[C@@H]12`, for which the Potency is > 92 µM (inactive).

On to `O=[N+]([O-])c1ccc(F)c([N+](=O)[O-])c1`, for which the Potency is 46.1 µM (active). The result for `Oc1cc(Cl)c(Cl)cc1Cl` reads > 92 µM (inactive); that for `COc1ccc2c(c1OC)C(=O)OC2C1c2cc3c(cc2CCN1C)OCO3` (centres undefined), > 92 µM (inactive); that for `C=CCN=C=S`, > 92 µM (inactive).

Regarding `O=C1C=CC(=O)C=C1`, the Potency was > 92 µM (inactive). The value for `O=CC=O` was > 92 µM (inactive); that for `CCCCCCCCOC(=O)c1ccccc1C(=O)OCCCCCCCC` was > 92 µM (inactive). With `CCOC(=O)c1ccccc1C(=O)OCC`, the Potency was > 92 µM (inactive). With `ClCC1CO1` (centres undefined), the Potency is > 92 µM (inactive). In the case of `NNC(N)=O`, the Potency is > 92 µM (inactive).

For `S=C=S`, the Potency is > 92 µM (inactive). The result for `CC(C)CCON=O` reads > 92 µM (inactive).

Take `C[C@H]1CC[C@@H]2[C@@H](C)[C@H]3[C@H](C[C@H]4[C@@H]5CC=C6CC(O[C@@H]7O[C@H](CO)[C@H](O)[C@H](O[C@@H]8O[C@H](CO)[C@@H](O)[C@H](O)[C@H]8O)[C@H]7O[C@H]7O[C@@H](C)[C@H](O)[C@@H](O)[C@H]7O)CC[C@]6(C)[C@H]5CC[C@]34C)N2C1` (some centres undefined): the Potency is 23.7 µM (active).

Regarding `CC(C)(C)c1cc(O)ccc1O`, the Potency was > 92 µM (inactive). The result for `O=C(O)C(Cl)(Cl)Cl` reads > 92 µM (inactive).
